For nine compounds, inhibition results are on record in ChEMBL document CHEMBL1961873, “Compounds: GSK PKIS; Assays: Nanosyn kinase panel” (2012).

The target of experiment [1] is T1, Ephrin type-B receptor 2 (Homo sapiens) (UniProt P29323).
T1 sequence (whole entry): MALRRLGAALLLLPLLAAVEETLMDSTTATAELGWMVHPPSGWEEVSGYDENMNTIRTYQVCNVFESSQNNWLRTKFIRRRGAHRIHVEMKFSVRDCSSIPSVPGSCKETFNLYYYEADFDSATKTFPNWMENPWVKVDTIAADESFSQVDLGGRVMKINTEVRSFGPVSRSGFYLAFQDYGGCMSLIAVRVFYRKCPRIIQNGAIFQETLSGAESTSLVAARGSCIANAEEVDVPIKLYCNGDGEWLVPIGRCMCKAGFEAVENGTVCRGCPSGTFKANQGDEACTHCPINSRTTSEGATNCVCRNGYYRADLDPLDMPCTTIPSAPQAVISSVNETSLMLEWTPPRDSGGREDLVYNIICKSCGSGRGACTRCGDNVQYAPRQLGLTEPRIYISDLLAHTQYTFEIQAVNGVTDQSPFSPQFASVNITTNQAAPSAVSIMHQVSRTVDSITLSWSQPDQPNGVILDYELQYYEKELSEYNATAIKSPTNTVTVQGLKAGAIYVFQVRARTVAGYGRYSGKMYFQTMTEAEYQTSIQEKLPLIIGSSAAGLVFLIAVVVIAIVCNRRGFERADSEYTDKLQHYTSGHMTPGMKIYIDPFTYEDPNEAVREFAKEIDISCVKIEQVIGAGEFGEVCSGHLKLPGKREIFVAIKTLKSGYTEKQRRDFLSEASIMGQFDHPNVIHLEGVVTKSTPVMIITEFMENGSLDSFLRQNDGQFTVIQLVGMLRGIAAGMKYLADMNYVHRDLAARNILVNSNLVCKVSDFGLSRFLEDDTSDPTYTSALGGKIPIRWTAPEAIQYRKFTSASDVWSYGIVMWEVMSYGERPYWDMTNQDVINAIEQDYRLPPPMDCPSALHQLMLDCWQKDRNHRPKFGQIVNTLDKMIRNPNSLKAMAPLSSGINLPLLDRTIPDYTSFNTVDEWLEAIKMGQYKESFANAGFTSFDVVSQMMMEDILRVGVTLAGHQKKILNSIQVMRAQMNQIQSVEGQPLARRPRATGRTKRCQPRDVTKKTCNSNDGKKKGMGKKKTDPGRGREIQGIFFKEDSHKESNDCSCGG
The settings on record: at 1 µM.

The target in experiment [2] is T2, Ephrin type-B receptor 3 (Homo sapiens) (UniProt P54753).
T2 sequence (whole entry): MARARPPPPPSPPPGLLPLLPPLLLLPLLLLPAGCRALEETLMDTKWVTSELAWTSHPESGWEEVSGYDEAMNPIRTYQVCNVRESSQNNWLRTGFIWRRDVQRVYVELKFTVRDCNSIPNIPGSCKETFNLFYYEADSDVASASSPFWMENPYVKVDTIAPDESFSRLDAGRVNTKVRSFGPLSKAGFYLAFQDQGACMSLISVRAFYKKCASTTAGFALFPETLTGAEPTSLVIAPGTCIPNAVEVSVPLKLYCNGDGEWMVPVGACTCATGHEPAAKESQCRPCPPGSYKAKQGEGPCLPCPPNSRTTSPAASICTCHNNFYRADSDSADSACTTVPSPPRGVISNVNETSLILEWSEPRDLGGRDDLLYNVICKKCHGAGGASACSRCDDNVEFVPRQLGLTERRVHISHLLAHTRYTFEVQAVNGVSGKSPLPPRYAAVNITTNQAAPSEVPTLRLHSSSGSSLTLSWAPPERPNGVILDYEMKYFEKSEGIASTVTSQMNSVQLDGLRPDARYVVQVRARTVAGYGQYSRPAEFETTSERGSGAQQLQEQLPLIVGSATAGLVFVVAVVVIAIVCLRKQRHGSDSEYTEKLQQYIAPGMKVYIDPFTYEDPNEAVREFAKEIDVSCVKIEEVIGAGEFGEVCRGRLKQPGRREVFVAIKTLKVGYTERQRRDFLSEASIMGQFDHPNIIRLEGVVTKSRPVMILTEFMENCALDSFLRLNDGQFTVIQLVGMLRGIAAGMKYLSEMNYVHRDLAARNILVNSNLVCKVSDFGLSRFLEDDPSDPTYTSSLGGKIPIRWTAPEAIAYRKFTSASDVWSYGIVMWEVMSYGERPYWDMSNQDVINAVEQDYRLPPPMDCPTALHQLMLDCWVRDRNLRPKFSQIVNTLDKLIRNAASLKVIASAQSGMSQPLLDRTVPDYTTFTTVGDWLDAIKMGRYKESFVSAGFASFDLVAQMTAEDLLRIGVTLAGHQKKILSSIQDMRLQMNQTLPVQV
The note with it: at 0.1 µM.

In experiment [3] the target is T2, Ephrin type-B receptor 3 (Homo sapiens). The settings on record: at 1 µM.
In experiment [4] the target is T3, Ephrin type-B receptor 4 (Homo sapiens) (UniProt P54760).
T3 sequence (whole entry): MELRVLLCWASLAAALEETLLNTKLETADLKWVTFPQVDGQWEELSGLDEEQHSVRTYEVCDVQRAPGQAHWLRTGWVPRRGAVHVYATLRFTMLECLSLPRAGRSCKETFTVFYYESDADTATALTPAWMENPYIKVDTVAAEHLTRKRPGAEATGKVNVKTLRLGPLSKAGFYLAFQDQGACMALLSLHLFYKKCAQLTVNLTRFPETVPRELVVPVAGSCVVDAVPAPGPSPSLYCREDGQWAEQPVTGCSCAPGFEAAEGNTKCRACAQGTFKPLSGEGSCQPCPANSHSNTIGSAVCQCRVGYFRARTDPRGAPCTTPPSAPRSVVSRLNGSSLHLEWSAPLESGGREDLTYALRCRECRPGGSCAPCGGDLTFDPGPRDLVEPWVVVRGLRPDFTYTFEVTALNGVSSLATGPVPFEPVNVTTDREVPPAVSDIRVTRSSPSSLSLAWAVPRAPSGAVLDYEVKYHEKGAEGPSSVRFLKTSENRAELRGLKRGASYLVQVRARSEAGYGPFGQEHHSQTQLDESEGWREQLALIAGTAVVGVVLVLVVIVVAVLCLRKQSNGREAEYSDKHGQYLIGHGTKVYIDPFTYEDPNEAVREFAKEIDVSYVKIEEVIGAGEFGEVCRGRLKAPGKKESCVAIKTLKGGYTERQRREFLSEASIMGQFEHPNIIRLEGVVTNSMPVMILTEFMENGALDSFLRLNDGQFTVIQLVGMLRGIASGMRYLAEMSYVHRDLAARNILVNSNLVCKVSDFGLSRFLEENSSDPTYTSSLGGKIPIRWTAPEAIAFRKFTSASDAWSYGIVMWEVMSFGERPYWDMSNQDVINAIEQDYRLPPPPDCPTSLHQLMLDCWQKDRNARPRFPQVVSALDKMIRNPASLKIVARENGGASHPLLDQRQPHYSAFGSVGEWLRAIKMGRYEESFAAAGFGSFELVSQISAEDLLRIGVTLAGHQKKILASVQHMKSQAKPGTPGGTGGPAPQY
The settings on record: at 0.1 µM.

Experiment [5] concerns the target T3, Ephrin type-B receptor 4 (Homo sapiens). The settings on record: at 1 µM.
The target in experiment [6] is Receptor tyrosine-protein kinase erbB-2 (Homo sapiens) (UniProt P04626). The settings on record: at 0.1 µM.
For experiment [7] the target is unchanged. The note with it: at 1 µM.
Experiment [8] addresses Receptor tyrosine-protein kinase erbB-4 (Homo sapiens) (UniProt Q15303). The settings on record: at 0.1 µM.
The target is the same in experiment [9]. The note with it: at 1 µM.
Experiment [10] addresses Tyrosine-protein kinase Fer (Homo sapiens) (UniProt P16591). The note with it: at 0.1 µM.

Chain of Receptor tyrosine-protein kinase erbB-2 (Homo sapiens) (P04626 whole entry): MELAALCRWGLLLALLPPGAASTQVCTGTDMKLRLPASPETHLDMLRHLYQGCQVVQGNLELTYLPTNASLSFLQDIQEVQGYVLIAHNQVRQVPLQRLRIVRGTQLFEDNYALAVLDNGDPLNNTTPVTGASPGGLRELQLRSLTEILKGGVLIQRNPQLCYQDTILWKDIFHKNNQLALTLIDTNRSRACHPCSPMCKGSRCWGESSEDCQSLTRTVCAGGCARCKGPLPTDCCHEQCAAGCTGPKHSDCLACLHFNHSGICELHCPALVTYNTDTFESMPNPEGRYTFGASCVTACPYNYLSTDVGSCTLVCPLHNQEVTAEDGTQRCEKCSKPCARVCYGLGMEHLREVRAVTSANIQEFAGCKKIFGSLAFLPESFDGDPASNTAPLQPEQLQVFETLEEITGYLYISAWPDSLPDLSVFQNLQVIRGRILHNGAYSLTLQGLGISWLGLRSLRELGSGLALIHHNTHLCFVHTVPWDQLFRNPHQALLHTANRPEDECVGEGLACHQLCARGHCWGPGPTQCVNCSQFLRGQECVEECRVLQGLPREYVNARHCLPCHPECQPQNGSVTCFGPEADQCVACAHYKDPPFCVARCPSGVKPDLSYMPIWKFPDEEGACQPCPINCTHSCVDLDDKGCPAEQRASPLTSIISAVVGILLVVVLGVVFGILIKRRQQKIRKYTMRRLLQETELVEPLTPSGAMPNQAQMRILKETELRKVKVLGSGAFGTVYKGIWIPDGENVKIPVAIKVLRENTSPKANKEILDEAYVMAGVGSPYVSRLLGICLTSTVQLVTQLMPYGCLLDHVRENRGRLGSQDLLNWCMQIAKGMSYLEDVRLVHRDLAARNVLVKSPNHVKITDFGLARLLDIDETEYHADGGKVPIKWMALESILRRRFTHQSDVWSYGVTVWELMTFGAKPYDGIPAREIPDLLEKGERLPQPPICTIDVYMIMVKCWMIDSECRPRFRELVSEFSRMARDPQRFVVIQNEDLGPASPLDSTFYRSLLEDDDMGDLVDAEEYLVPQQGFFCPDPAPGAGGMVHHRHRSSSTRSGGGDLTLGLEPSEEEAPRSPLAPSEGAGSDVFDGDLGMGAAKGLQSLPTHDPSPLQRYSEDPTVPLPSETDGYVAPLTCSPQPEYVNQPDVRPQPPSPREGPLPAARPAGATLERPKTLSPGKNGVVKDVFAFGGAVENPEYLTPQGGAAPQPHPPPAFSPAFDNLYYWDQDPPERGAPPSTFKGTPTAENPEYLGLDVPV
Chain of Tyrosine-protein kinase Fer (Homo sapiens) (P16591 whole entry, looked up): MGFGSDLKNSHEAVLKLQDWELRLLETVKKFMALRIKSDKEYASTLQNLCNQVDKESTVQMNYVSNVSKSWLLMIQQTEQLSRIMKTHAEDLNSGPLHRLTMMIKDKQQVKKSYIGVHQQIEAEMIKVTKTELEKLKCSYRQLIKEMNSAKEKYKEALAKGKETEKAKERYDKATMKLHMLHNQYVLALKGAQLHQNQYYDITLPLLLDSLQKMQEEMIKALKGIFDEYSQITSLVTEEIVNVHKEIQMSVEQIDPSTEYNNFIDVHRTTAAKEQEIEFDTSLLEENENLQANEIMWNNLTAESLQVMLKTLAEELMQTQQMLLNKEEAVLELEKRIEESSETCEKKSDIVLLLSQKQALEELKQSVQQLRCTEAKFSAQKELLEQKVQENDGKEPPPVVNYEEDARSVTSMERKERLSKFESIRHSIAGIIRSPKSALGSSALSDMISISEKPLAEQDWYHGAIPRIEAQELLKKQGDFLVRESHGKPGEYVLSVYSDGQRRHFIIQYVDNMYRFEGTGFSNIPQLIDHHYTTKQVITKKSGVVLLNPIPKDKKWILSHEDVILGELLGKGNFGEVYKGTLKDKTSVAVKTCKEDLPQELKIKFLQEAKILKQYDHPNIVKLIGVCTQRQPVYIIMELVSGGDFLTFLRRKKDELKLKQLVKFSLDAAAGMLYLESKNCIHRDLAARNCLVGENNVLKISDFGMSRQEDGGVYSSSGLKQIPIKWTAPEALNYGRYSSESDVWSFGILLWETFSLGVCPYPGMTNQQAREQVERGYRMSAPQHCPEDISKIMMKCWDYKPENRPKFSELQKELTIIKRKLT
Chain of Receptor tyrosine-protein kinase erbB-4 (Homo sapiens) (Q15303 whole entry): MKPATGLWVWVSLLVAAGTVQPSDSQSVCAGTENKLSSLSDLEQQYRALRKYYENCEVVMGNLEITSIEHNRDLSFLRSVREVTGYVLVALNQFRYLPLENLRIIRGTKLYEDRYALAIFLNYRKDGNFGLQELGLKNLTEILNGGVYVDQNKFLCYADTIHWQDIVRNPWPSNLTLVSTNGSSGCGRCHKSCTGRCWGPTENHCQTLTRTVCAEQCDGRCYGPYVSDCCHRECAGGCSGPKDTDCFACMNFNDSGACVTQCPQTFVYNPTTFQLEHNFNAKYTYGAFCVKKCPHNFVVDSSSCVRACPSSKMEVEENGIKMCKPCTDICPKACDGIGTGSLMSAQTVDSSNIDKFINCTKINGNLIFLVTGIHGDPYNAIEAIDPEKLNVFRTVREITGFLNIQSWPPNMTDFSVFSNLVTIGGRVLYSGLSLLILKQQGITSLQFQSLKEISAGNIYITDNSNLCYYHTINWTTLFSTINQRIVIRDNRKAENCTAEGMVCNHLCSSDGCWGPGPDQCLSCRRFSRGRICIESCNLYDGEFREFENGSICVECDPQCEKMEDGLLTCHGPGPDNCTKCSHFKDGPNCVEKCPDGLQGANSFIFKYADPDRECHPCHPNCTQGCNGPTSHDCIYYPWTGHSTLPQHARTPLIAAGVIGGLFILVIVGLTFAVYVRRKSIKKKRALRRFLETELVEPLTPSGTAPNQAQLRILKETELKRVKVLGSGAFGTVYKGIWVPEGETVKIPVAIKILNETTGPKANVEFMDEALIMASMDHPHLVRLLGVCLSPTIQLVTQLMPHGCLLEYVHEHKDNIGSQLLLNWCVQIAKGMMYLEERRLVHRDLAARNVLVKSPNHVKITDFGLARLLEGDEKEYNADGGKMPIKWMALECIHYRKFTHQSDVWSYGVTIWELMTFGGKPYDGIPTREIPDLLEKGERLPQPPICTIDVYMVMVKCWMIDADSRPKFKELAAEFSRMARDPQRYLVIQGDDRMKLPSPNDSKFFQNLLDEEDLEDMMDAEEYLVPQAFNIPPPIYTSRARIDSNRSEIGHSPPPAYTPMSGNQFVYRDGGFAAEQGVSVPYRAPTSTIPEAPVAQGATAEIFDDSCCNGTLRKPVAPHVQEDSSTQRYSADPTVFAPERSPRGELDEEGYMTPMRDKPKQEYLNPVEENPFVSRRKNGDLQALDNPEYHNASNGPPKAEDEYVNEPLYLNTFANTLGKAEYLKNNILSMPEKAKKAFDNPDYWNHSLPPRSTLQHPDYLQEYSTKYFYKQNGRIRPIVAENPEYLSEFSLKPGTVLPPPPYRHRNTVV

On to `O=C(Nc1n[nH]c2nc(-c3ccco3)c(Br)cc12)C1CC1`, for which the inhibition in [1] came to 5.48%; in experiment [2], 4.64%; in experiment [3], 3.95%; in [4], 2.69%; in [5], 3.48%; in experiment [6], 1.49%. The inhibition in experiment [7] was -3.9%; in experiment [8], 10.1%; in experiment [9] it was 15.8%; in experiment [10], 1.93%.

In the case of `CS(=O)(=O)CCNCc1nc(-c2ccc3ncnc(Nc4ccc(F)c(Cl)c4)c3c2)cs1`, the inhibition in [1] came to 22.5%; in experiment [2] it was 6.15%; in experiment [3], 9.44%; in experiment [4], 1.4%; in [5], 8.6%; in experiment [6] it was 7.41%. The inhibition worked out at 34.5% in experiment [7], 46.6% in experiment [8], 83.1% in experiment [9] and 1.44% in [10].

Consider `CCn1c(-c2nonc2N)nc2ccncc21`, for which the inhibition in experiment [2] was 2.91%; in [3], -1.68%; in experiment [4], -0.26%; in experiment [5], 0.27%; in experiment [6], 0.8%; in experiment [7] it was -4.21%. Besides, the inhibition in experiment [8] is 7.5%; in experiment [9], 9.71%; in [10], 2.5%.

Turning to `Fc1cccc(COc2ccc(Nc3ncnc4cc(-c5ccc[nH]5)sc34)cc2Cl)c1`, the inhibition in experiment [1] is 6.05%; in experiment [2] it was 0.75%; in experiment [3] it was -2.49%; in [4], -1.44%; in [5], -2.14%; in experiment [6], 0.71%. Moreover, the inhibition in experiment [7] came to 15.2%; in experiment [8], 36.5%; in [9], 68.5%; in [10], 1.94%.

As for `NS(=O)(=O)c1cccc(-c2ccc3c(NC(=O)C4CC4)n[nH]c3c2)c1`, the inhibition in experiment [1] was -0.57%; in experiment [2] it was -3.25%; in [3], -3.05%; in experiment [4], -1.93%; in experiment [5] it was -1.01%; in experiment [6] it was -3.46%. In addition, the inhibition in [7] is -5.29%; in experiment [8], -3.96%; in experiment [9], -3.93%; in experiment [10], 1.7%.

As to `COc1cccc(-n2ncc3c(N/N=C/c4cccc(F)c4)ncnc32)c1`, the inhibition in [1] is 4.03%; in [2], 0.95%; in experiment [3], -0.77%; in experiment [4] it was -0.91%; in experiment [5], 0.63%; in experiment [6], 1.57%. In addition, the inhibition in experiment [7] was -0.99%; in [8], 1.08%; in experiment [9] it was 2.68%; in [10] it was 2.76%.

On to `Cc1nnc(-c2ccc(C)c(-c3ccc(C(=O)Nc4cccc(C#N)c4)cc3)c2)o1`, for which the inhibition amounted to 8.63% in [1]; 4.01% in experiment [2]; 4.32% in experiment [3]; 1.3% in [4]; 1.73% in experiment [5]; 2.71% in [6]. The inhibition in experiment [7] was 2.09%; in experiment [8] it was 11%; in experiment [9], 16.2%; in experiment [10] it was 2%.

Consider `COc1ccc(COc2ccc(Cc3cnc(N)nc3N)cc2OC)cc1`, for which the inhibition was 8.3% in [1]; -1.18% in [2]; -4.82% in experiment [3]; 0.94% in experiment [4]; 3.27% in [5]; -1.55% in [6]. For the same compound, the inhibition is -2.79% in [7], 3.15% in experiment [8], 3.43% in experiment [9] and 2.14% in experiment [10].

Take `CC1=C(C(=O)Nc2ccc3[nH]ncc3c2)C(c2ccc(Cl)c(Cl)c2)CC(=O)N1` (centres undefined): the inhibition in experiment [1] is 12.5%; in experiment [2], 3.28%; in experiment [3] it was 2.88%; in experiment [4] it was 1.18%; in [5], 1.59%; in [6], 0.3%. Further, the inhibition in [7] turned out to be 0.63%; in [8], 8.29%; in [9] it was 17.8%; in experiment [10] it was 1.45%.
